An excerpt weighted towards active compounds, which were near 1.4% of everything screened.
H9c2 protect – protects H9c2 cardiomyocytes from peroxide injury; H2O2 injury protection, ATPLite, 2 h; protection from H2O2 cell death, % at 20 µM; actives 0.63% (n = 360,000); AID 588492;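 active = compounds giving at least 50% protection of heart cells from peroxide-induced death in the single-dose screen, raw or plate-pattern-corrected value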;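 note: 0% = DMSO wells with peroxide and 100% = DMSO wells without peroxide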
V-ATPase pH – alters yeast V-ATPase proton transport; S. cerevisiae, pHLuorin cytosolic pH fluorescence; response, % at 10 µM; actives 0.37% (n = 350,000); in the data active = response mostly above about 7.3%, no sharp cut-off; inactive = mostly below about 5.4%; note: actives read high
HSV replic up – HSV replication enhancement; HSV replication augmentation in cells, fold increase; maximum fold increase; actives 0.005% (n = 220,000); AID 1956; in the data active = maximum fold increase above about 1.5; tested in PC3 cells
Yeast superoxide – caloric restriction mimetics inhibiting age-related superoxide in yeast; S. cerevisiae aged cells, superoxide DHE fluorescence; active compounds read low; AID 2690; superoxide response (% of plate mean), % at 10 µM; actives 0.18% (n = 330,000);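 active = superoxide response under a set limit, about three screen SD below normal, cut at about 65% in these data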;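 note: yeast aged for seven days with compound at 30 °C before DHE staining; 100% = average MFI of all compound-treated wells on the plate with controls excluded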
MIN6 prolif – induces beta-cell replication in MIN6 cells; MIN6 cells proliferation, ATPlite luminescence, 48 h; cells starved in 0.2% serum; 100% = growth in 10% serum; proliferation, % at 10 µM; actives 0.29% (n = 330,000); AID 2380;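 active = compounds whose signal lies at least 3.5 SD above the mean of all wells on their plate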;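 note: 0% = DMSO-treated cells in low-serum medium and 100% = 10% serum control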
pCIP destab – p/CIP protein destabilization. Q05BA5. F442A p/CIP-EGFP cells, EGFP fluorescence, 16 h. decrease of EGFP signal, % at 10 µM. actives 0.01% (n = 290,000);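 active = EGFP signal decrease of at least 30% at 10 µM or well 3 SD below plate mean, unless failing retest; inactive = the rest, including hits failing retest or dose response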
Target sequence (Q05BA5 1-1403): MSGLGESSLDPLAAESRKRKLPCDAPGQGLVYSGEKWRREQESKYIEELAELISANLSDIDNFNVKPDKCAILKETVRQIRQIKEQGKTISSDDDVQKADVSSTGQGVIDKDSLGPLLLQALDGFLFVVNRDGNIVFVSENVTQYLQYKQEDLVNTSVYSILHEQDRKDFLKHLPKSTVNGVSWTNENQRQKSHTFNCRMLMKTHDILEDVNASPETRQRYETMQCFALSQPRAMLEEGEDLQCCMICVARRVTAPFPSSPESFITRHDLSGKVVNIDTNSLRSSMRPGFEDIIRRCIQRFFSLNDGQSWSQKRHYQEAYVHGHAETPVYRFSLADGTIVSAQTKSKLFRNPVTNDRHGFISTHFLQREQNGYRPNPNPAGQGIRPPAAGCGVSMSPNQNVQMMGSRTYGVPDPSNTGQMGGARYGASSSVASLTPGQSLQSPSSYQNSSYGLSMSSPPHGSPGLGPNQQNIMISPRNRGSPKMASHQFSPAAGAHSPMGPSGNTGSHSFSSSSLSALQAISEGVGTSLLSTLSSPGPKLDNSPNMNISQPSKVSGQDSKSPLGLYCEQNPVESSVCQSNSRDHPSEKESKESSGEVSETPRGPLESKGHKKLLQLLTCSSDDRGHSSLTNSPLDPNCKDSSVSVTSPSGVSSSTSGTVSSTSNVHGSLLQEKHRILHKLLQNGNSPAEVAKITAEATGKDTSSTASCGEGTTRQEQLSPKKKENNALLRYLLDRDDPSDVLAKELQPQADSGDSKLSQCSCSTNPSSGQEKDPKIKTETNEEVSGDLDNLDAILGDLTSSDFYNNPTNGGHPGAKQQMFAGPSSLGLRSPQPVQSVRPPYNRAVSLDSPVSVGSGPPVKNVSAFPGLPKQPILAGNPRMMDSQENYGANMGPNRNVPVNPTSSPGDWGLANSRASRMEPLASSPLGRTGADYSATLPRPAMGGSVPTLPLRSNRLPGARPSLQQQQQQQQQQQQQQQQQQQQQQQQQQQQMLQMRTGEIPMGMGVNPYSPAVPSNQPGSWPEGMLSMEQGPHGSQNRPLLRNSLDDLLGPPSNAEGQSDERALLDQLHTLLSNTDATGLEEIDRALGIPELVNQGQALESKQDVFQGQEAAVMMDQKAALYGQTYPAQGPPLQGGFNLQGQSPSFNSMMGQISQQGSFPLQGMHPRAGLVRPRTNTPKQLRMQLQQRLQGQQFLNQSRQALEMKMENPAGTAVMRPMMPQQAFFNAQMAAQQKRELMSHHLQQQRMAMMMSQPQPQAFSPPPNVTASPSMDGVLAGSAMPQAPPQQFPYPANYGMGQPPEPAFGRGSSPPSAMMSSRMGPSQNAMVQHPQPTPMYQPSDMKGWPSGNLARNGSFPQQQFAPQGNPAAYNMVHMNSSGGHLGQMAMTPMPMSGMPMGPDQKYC
VATPase regulator – modulates yeast V-ATPase proton transport. shares compounds with V-ATPase pH. response, % at 10 µM. S. cerevisiae pHLuorin cytosolic pH. actives 2% (n = 980); in the data active = response above about 24%;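 note: plate controls were vehicle wells for no effect and positive control wells for full effect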
The depositor's hits bear a star; i = inactive; / = not tested or not shown.

SMILES	H9c2 protect	V-ATPase pH	HSV replic up	Yeast superoxide	MIN6 prolif	pCIP destab	VATPase regulator
Cc1ccc(NC(=O)c2ncn(CC(=O)NCc3ccc4c(c3)OCO4)n2)cc1C	-13	-1	/	95	/	/	/
Cc1ccc(-c2nnc(Nc3ccc(CC(N)=O)cc3)c3ccccc23)cc1S(=O)(=O)NCCO	6	0	/	91	-2	-27	/
O=C(c1ccco1)N1CCN(c2ncnc3c2nnn3Cc2ccccc2Cl)CC1	5	10*	i	117	0	1	0
COc1ccc(-c2[nH]ncc2-c2ccc(Cl)cc2)c(O)c1	-6	6	i	124	1	2	/
COc1ccc(-c2csc(NC(=O)Cc3ccccc3)n2)cc1OC	4	0	/	91	2	-4	/
Cc1nn(C)cc1C(C)NC(=O)c1cc(COc2c(F)cccc2F)on1 (configuration not stated)	5	11*	i	98	-4	-10	-3
CN(C(=O)COC(=O)c1ccc2c(c1)OCO2)C1CCCCC1	0	-4	/	84	-3	/	/
Cc1ccc(S(=O)(=O)n2cnc(C)c2)cc1	-2	13*	/	88	-2	5	1
O=[N+]([O-])c1cc(-c2csc(NCCc3nc4cc(Cl)c(N5CCCCC5)cc4n3CCCO)n2)ccc1Cl	-6	10*	i	108	-7	/	-3
CC(=O)c1ccc(S(=O)(=O)N2CCC3(CC2)CC(=O)c2ccccc2O3)cc1	10	1	/	101	5	/	/
COc1ccc(OCCC(=O)OCC(=O)NCCc2ccccc2)cc1	1	7.6*	i	88	1	-4	0
Cc1ccc(CSCC(=O)N2CCN(c3ccc(F)cc3)CC2)cc1	-4	12*	i	139	-1	7	0
CN(C(=O)COC(=O)CCc1nc2ccccc2c(=O)[nH]1)C1CCS(=O)(=O)C1 (configuration not stated)	30	-2	i	83	-4	-3	/
O=C(Nc1ccccc1OC(F)F)c1ccc(N2CCCC2=O)cc1	0	/	/	/	/	/	/
CN(Cc1ccccc1)S(=O)(=O)c1ccc(Cl)c(C(=O)NCc2ccc3c(c2)OCO3)c1	-3	1	i	117	-2	0	/
Cc1cccc(N2CCN(CCCNC(=O)c3ccc(NC(=O)C4=CSCCO4)cc3)CC2C)c1 (configuration not stated)	1	2	/	96	-3	-7	/
Cc1noc(C)c1C(=O)N1CCCC(C(=O)c2cccc(OC(C)C)c2)C1 (configuration not stated)	0	13*	i	110	4	2	1
COc1c(O)c(O)c2oc(-c3ccccc3)cc(=O)c2c1OC	-1	11*	i	83	3	-16	2
CC(NC(=O)COC(=O)/C=C/c1cccc(C(F)(F)F)c1)c1ccccc1 (configuration not stated)	-3	21*	i	101	1	2	-3
CC(C)(C)OC(=O)N[C@@H](Cc1ccccc1)C(=O)N[C@@H](CO)[C@H](O)[C@@H]1C[C@@H]1C(=O)NC1CC1	-6	11*	/	98	-3	0	-1
COc1ccc(CNCC(O)(c2ccccc2)c2ccc(Cl)cc2)cc1 (configuration not stated)	-22	11*	i	114	-6	2	-2
O=C(Nc1ccccc1OC(F)F)c1ccccc1	-5	11*	i	119	1	6	3
O=C(CCl)NN1C(=O)NC(c2ccccc2)(c2ccccc2)C1=O	-6	12*	/	106	-3	-8	1
COc1ccc(C(=O)Nc2cc(C)nn2-c2ccc(F)cc2)cc1	6	11*	/	93	0	7	-4
COc1ccc(OC)c(S(=O)(=O)Nc2c(NC3CCCCC3)c3ccccc3oc2=O)c1	0	9.2*	/	118	6	-1	-4
SMILES	H9c2 protect	V-ATPase pH	HSV replic up	Yeast superoxide	MIN6 prolif	pCIP destab	VATPase regulator
Cc1c(C(=O)c2ccccc2C(=O)O)sc2ccccc12	4	2	/	99	-2	-4	/
O=C(COC(=O)c1ccco1)NCc1ccc(F)cc1	0	4	i	93	-2	-6	/
O=C(NCc1ccccc1)NC1(C(=O)N2CCN(c3ncccn3)CC2)CCCCC1	-4	-2	i	93	-1	-4	/
O=C(O)c1ccc(-c2nnc(-c3ccc([N+](=O)[O-])cc3)o2)cc1	5	9.4*	/	110	-1	6	2
O=C(CSC1CC(=O)N(c2ccc(C(=O)O)cc2)C1=O)Nc1ccc(Cl)cc1 (configuration not stated)	8	2	i	96	-3	-2	/
Cc1ccc(-c2ccc(CN3C(CC(C)C)C(=O)N(Cc4cn(CCC5OCCCO5)nn4)CCS3(=O)=O)cc2)cc1 (configuration not stated)	12	0	/	/	/	/	/
O=S(=O)(c1ccc(F)cc1)N1CCN(c2nc(-c3cccnc3)nc3ccccc23)CC1	35	5	/	85	-6	/	/
C(=C\c1ccncc1)/c1ccncc1	-9	-4	i	106	-4	-3	/
COc1cccc(NC(=O)CN2CCc3ccccc3C2)c1	-2	0	/	93	-1	-3	/
CN(CC(=O)NC1CCCCC1)S(=O)(=O)c1ccc(Cl)cc1	3	11*	i	90	-2	-9	1
CC1Oc2ccccc2N(CC(=O)c2cccc(Cl)c2)C1=O (configuration not stated)	-2	8.0*	i	98	1	11	3
CCOC(=O)CC1COCCN1C(=O)c1cc(COc2ccc(F)cc2Cl)on1 (configuration not stated)	6	1	/	91	-5	-21	/
O=C(O)c1ccc(N/N=C/c2ccc(-c3cccc(Cl)c3)o2)cc1	-4	5	i	87	-3	-11	/
COc1cccc(OCC(=O)NNC(=O)Cc2cccs2)c1	11	14*	i	117	-2	9	0
COc1ccc(/C=N/Nc2nc(-c3cccnc3)nc3ccccc23)cc1OC	10	-4	i	100	-1	3	/
Cc1n[nH]c(=S)n1-c1ccc(Cl)cc1	-5	-2	i	89	-3	-10	-2
COc1ccccc1OCC(=O)Nc1sc2c(c1C(N)=O)CCC2	-2	5	/	130	-2	/	/
CN(C)CCNC(=O)c1cccc(S(=O)(=O)Nc2ccc(F)cc2)c1	7	6.2*	i	110	-2	-4	1
COCOCCn1cc(CN2CCS(=O)(=O)N(Cc3ccc(-c4ccc(OC)nc4)cc3)C(C)C2=O)nn1 (configuration not stated)	-3	7.8*	/	/	/	/	-2
Cc1c(Cl)sn(-c2ccc(Cl)cc2)c1=O	-24	66*	i	/	-5	-9	61*
Cc1csc(SCC(=O)NC2CCC(C)CC2)n1 (configuration not stated)	4	7.5*	/	106	1	/	-6
O=C(CSc1nnc(-c2ccccc2)o1)NC1CC1	3	0	/	103	0	/	-1
CCOc1ccc(NC(=O)c2cn(-c3ccc(OCC)cc3)c(=O)c3cc(OC)c(OC)cc23)cc1	8	-2	i	91	-5	-25	/
C=CCNC(=O)/C(=C\c1ccc([N+](=O)[O-])cc1)NC(C)=O	1	13*	i	105	-1	-18	1
C=CCn1c(=O)c2ccccc2n2c(SCc3c(C(=O)OCC)oc4ccccc34)nnc12	11	1	i	i	0	5	/

High-throughput results as filed in PubChem BioAssay.
